High-throughput results deposited in PubChem by National Center for Advancing Translational Sciences (NCATS).
Most compounds without a hit are left out; they make up all but 12% or so of the library.
JMJD2A Tudor: blocks the human JMJD2A Tudor domain | 390,000 compounds, 4.4% hits | O75164 | AlphaScreen JMJD2A-Tudor / H3K4me3 peptide binding | Potency, µM (highest dose often 114 µM), without a hit: at the highest dose activity change, negative = inhibition, actives largely listed as inhibitors; further: on the % scale 0 is the no-effect control and ±100 the full control effect; nearly all actives have a fitted effect of over 50% in size
HP1b binding inh: inhibitors of HP1-beta chromodomain binding to methylated histone tails; 390,000 compounds, 0.56% hits; AlphaScreen HP1-beta / biotin-H3K9me3 peptide binding; Potency, µM (series often up to 114 µM), without a hit: at the top dose activity change, negative = inhibition, usual class: inhibitors; AID 540317; P83916; further: nearly all actives have a fitted effect of over 70% in size
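AlphaScreen: HP1-beta (50 nM) preformed 30 min with biotin-H3(1-18)K9me3 peptide (50 nM) in PBS pH 7.4, 0.01% Tween-20. Compound added for 30 min at RT, then streptavidin donor/nickel chelate acceptor beads (10 ug/mL) for 30 min.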
BAZ2B inh: blocks human BAZ2B; Q9UIF8; Potency, µM (highest dose often 114 µM), inactives show at the highest dose activity change, negative = inhibition, most hits filed as inhibitors; AlphaScreen BAZ2B-H3K14Ac peptide displacement; 360,000 compounds, 4.4% hits; further: on the % scale 0 is the no-effect control and ±100 the full control effect; nearly all actives have a fitted effect of over 60% in size
Target sequence (Q9UIF8 whole entry, looked up): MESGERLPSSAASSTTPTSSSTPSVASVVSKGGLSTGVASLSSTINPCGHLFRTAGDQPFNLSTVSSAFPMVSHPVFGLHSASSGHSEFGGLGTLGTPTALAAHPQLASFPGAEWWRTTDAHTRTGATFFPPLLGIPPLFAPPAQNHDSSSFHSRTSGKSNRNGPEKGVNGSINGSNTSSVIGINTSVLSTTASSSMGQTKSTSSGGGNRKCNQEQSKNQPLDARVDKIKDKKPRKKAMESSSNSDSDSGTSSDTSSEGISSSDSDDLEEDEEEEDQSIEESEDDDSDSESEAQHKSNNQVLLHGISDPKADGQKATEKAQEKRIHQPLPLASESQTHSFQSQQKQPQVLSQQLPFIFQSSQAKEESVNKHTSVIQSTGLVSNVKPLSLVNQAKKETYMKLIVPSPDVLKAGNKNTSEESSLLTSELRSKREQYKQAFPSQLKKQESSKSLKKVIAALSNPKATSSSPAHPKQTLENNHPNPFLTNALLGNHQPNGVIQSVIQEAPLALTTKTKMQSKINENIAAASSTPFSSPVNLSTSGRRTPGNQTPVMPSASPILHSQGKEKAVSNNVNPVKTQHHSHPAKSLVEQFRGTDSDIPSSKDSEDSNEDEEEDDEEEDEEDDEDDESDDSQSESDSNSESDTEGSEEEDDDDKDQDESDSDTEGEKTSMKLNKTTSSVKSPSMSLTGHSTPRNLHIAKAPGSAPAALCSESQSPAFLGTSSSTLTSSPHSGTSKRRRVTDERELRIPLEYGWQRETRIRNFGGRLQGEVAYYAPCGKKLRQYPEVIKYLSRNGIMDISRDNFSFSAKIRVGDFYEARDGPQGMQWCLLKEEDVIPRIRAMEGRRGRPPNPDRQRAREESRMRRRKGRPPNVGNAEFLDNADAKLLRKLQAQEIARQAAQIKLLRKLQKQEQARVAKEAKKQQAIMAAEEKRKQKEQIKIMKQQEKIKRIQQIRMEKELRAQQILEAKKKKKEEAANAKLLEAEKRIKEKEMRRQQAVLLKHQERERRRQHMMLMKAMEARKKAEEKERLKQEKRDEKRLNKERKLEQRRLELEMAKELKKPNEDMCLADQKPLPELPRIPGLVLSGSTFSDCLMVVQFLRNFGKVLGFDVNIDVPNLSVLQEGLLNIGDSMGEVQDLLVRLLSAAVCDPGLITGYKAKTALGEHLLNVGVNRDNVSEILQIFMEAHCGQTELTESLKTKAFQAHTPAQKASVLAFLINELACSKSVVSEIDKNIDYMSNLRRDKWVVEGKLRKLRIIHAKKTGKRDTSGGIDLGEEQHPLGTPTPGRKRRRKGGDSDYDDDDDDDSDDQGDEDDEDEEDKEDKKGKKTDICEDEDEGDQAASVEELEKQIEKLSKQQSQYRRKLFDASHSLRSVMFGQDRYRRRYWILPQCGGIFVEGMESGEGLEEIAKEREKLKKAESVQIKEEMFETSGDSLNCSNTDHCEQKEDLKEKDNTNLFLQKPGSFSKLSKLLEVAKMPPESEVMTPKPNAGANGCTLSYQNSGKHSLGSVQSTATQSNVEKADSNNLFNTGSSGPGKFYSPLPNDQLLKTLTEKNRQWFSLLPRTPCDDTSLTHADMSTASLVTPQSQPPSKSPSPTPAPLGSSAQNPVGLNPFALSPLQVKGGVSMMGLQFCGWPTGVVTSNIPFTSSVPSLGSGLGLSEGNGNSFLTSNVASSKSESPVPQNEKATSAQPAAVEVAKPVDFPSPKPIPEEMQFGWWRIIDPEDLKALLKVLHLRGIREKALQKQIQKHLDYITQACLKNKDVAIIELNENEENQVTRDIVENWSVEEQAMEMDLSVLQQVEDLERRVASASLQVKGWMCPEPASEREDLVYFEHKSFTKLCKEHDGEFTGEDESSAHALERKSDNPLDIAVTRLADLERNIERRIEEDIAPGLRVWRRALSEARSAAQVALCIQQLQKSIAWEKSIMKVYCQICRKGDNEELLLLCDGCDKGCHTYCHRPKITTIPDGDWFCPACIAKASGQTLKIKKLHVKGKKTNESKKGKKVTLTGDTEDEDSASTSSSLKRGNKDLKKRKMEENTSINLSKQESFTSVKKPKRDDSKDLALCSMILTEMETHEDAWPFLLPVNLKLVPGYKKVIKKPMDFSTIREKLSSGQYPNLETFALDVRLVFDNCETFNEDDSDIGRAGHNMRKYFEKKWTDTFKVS
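BAZ2B (50 nM) with biotin-H3(5-23)K14Ac peptide (50 nM) in PBS pH 7.4, 0.01% Tween-20, preformed 30 min, then compound 30 min at room temperature; top concentration 110uM. AlphaScreen streptavidin donor/nickel chelate acceptor beads (10 ug/mL final), 20 min dark, signal read.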
PLK1 PBD block: PLK1 (human) polo-box domain binding inhibition; P53350; Plk1 PBD binding of FITC phosphopeptide, fluorescence polarization; Potency, µM, inactives show max response, negative = inhibition, hits mostly inhibitors; 360,000 compounds, 2.8% hits; further: series mostly up to about 57 µM; on the % scale 0 is the no-effect control and ±100 the full control effect; nearly all actives have a fitted effect of over 65% in size
Sfp inh: blocks B. subtilis Sfp PPTase activity | Q9F4F7 | Biochemical Sfp PPTase activity, qHTS | Potency, µM, for inactives: largest response in the series, negative = inhibition, usual class: inhibitors | 310,000 compounds, 3.5% hits | AID 1490;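 further: the enzyme is Sfp with the accession as filed and its product quenches rhodamine fluorescence; 0% = enzyme reaction without inhibitor and -100% = no enzyme wells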
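Step 1, compound plus 15 nM Sfp-PPTase, 15 min, room temperature. Step 2, add rhodamine-CoA (5 uM) and BHQ-2-YbbR (12.5 uM). Step 3, read 525/598 nm fluorescence at 0 and 30 min.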
G9a inh: blocks human histone lysine methyltransferase G9a; Q96KQ7; G9a H3K9 monomethylation, AlphaScreen, 2 h; Potency, µM (highest dose often 102 µM), inactives show at the top dose activity, negative = inhibition, actives largely listed as inhibitors; 350,000 compounds, 8.8% hits; further: on the % scale 0 is the no-effect control and ±100 the full control effect; nearly all actives have a fitted effect of over 75% in size
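Compounds were preincubated with 20 nM G9a for 15 min, after which biotinylated H3K9 peptide (500 nM) and SAM (20 uM) started a 2 h room-temperature reaction. Monomethylated product was quantified by antibody-based AlphaScreen chemiluminescence.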
Numbers without * were called inactive; ! = not active in a repeat; [ ] = another dose, or the depositor's remark. The call rests on the fitted dose curve; in most records, active means well fitted curve in the direction sought with a large enough effect; inconclusive means small, poorly fitted or top-dose-only effect, or another doubt; inactive means no such curve, though single readings can be large; an effect the other way counts as inactive or inconclusive. Potency means the concentration at half of the fitted maximal effect.

Results for CCCCN(C)C(=O)C1CCN(Cc2cccnc2)CC1 ?
JMJD2A Tudor: 28µM*; HP1b binding inh: inconclusive; BAZ2B inh: 79µM*; PLK1 PBD block: -4%; Sfp inh: -17%; G9a inh: 14µM*

How did NNC(=S)NCc1cccnc1 do in these assays?
JMJD2A Tudor: inconclusive; HP1b binding inh: 10%; BAZ2B inh: 0%; PLK1 PBD block: 5%; Sfp inh: 63µM*; G9a inh: 1.4µM*

Results for COC(=O)c1ccc(NC(=O)CSc2ccccc2)cc1 ?
JMJD2A Tudor: 32µM*; HP1b binding inh: inconclusive; BAZ2B inh: 12%; PLK1 PBD block: 21µM*; Sfp inh: 1%; G9a inh: -2%[59 µM]

Results for O=C1OC(/C=C/c2ccc(Cl)cc2)=NC/1=C/c1ccco1 ?
JMJD2A Tudor: -30%; HP1b binding inh: 4%; BAZ2B inh: -37%; PLK1 PBD block: -14%; Sfp inh: -3%; G9a inh: -10%[59 µM]

What do the screens show for `Cc1c2ccccc2cc(Cc2ccccc2)[n+]1C`?
JMJD2A Tudor: -1%; HP1b binding inh: 28%; BAZ2B inh: -13%; PLK1 PBD block: -5%; Sfp inh: -8%; G9a inh: 28µM*

Results for CCOC(=O)CC(NS(=O)(=O)c1ccc2[nH]c3c(c2c1)CCCC3)c1ccccc1Cl (centres undefined) ?
JMJD2A Tudor: 35µM*; HP1b binding inh: inconclusive; BAZ2B inh: 35µM*; G9a inh: 6.3µM*

Results for O=C(O)/C(=C\c1ccc(Cl)c([N+](=O)[O-])c1)c1ccc(S(=O)(=O)N2CCCCC2)s1 ?
JMJD2A Tudor: inconclusive; HP1b binding inh: -2%; BAZ2B inh: inconclusive; PLK1 PBD block: inconclusive; Sfp inh: 45µM*; G9a inh: 45µM*

Results for COc1ccccc1-c1nc(N(C)C)c2ccccc2n1 ?
Sfp inh: 4%; G9a inh: -8%[0.501 µM]

What do the screens show for `Cc1ccc(/C=N/Nc2ccc(Cl)c(C(=O)O)c2)s1`?
JMJD2A Tudor: -25%; HP1b binding inh: 7%; BAZ2B inh: inconclusive; PLK1 PBD block: -19%; Sfp inh: -14%; G9a inh: inconclusive

Results for Cc1cc(C)n(CCc2nc(-c3cccs3)cs2)n1 ?
JMJD2A Tudor: 3%; HP1b binding inh: 51%; BAZ2B inh: 5%; PLK1 PBD block: inconclusive; Sfp inh: inconclusive; G9a inh: inconclusive

Results for CC(C)(C)OC(=O)CNC(=O)c1nc[nH]c1C(=O)N1CCc2ccccc2C1 ?
JMJD2A Tudor: -35%; HP1b binding inh: 49%; BAZ2B inh: -30%; PLK1 PBD block: -28%; Sfp inh: 18%; G9a inh: inconclusive

What do the screens show for `Cc1ccccc1-c1cc(C(=O)Nc2sc(C(=O)OC(C)C)c(C)c2C#N)c2ccccc2n1`?
JMJD2A Tudor: 56µM*; HP1b binding inh: inconclusive; BAZ2B inh: -1%; PLK1 PBD block: 11µM*; Sfp inh: 40µM*; G9a inh: 45µM*

How did Cc1ccc(C(=O)n2nc(C)c(S(=O)(=O)N3CCCCCC3)c2C)cc1C do in these assays?
JMJD2A Tudor: 35%; HP1b binding inh: 49%[57 µM]; BAZ2B inh: 60%; G9a inh: 35%[59 µM]

What do the screens show for `Cc1ccc(/C=C/C(=O)N2CCc3ccccc32)o1`?
JMJD2A Tudor: 40µM*; HP1b binding inh: 45µM*; BAZ2B inh: 45µM*; PLK1 PBD block: inconclusive; Sfp inh: 28µM*; G9a inh: 22µM*

Results for Cc1cc(C)c(C)c(S(=O)(=O)Nc2ccc3cn[nH]c3c2)c1C ?
JMJD2A Tudor: -15%; HP1b binding inh: 42%; BAZ2B inh: -2%; PLK1 PBD block: -3%; G9a inh: 10%[12.7 µM]

What do the screens show for `CCCCCSc1nc2sc3c(c2c(=O)n1-c1ccc(OC)cc1)CCN(C(C)=O)C3`?
JMJD2A Tudor: inconclusive; HP1b binding inh: -18%; BAZ2B inh: -38%; G9a inh: 11µM*

Results for CC(=O)OC1CC2C(C)(C)C(O)C=C[C@@]2(C)C2CC[C@@]3(C)C(c4ccoc4)OC(=O)C4OC43[C@]12C (some centres undefined) ?
Sfp inh: -6%

How did CCOC(=O)c1c(-c2ccc(C)o2)csc1NC(=O)CSc1ncn[nH]1 do in these assays?
JMJD2A Tudor: inconclusive; HP1b binding inh: -4%; BAZ2B inh: inconclusive; PLK1 PBD block: -23%; Sfp inh: 28µM*; G9a inh: inconclusive

Results for CCOc1ccccc1NC(=O)C(=O)NCCC1=CCCCC1 ?
JMJD2A Tudor: inconclusive; HP1b binding inh: -3%; BAZ2B inh: -2%; PLK1 PBD block: 27µM*; Sfp inh: 23%; G9a inh: -4%
